Screen size: about 5,500 compounds; about 2,000 (36%) were called active. Not shown: some 18% with an inconclusive outcome. Cut-off read from the data, not from the text of the source: active = normalized growth mostly below about 0.91 (no sharp cut-off); inconclusive = no clear call, values can overlap the other calls; inactive = mostly above about 0.92. The list shows a part of the results.
Test: chemical genetic growth profiling, strain panel (AID 1159580);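 note: tested at 20 µM; growth read once vehicle control cultures reached saturation at 30 °C; 1 = growth at the plate median or of vehicle wells; lower values mean less growth of the strain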
Conditions: growth OD

Measured: normalized growth

Nc1c2c(nc3ccccc13)CCCC2O (stereo not drawn)
inactive: S. cerevisiae deletion strains, locus YJR066W, strain TOR1, hits give low values 0.916 | S. cerevisiae deletion strains, locus YJR075W, strain HOC1, hits give low values 0.987 | S. cerevisiae deletion strains, locus YKL009W, strain mrt4, hits give low values 0.976 | S. cerevisiae deletion strains, locus YKL068W, hits give low values 0.987 | S. cerevisiae deletion strains, locus YKL085W, strain MDH1 (second series), hits give low values 0.991 | S. cerevisiae deletion strains, locus YKL085W, strain MDH1, hits give low values 0.991 | S. cerevisiae deletion strains, locus YKL160W, strain elf1, hits give low values 1.01 | S. cerevisiae deletion strains, locus YKL190W, strain CNB1, hits give low values 1.01 | S. cerevisiae deletion strains, locus YKR001C, strain vps1, hits give low values 0.989 | S. cerevisiae deletion strains, locus YKR026C, strain gcn3, hits give low values 1.01 | S. cerevisiae deletion strains, locus YKR091W, strain srl3, hits give low values 0.998 | S. cerevisiae deletion strains, locus YLL001W, strain dnm1, hits give low values 0.983 | S. cerevisiae deletion strains, locus YLL026W, hits give low values 0.996 | S. cerevisiae deletion strains, locus YLL041C, strain sdh2, hits give low values 1.02 | S. cerevisiae deletion strains, locus YLR027C, strain aat2, hits give low values 1.01 | S. cerevisiae deletion strains, locus YLR039C, strain RIC1, hits give low values 1.01 | S. cerevisiae deletion strains, locus YLR058C, strain SHM2, hits give low values 1.01 | S. cerevisiae deletion strains, locus YLR102C, strain apc9, hits give low values 0.984 | S. cerevisiae deletion strains, locus YLR113W, strain HOG1, hits give low values 1.03 | S. cerevisiae deletion strains, locus YLR221C, strain rsa3, hits give low values 1.02 | S. cerevisiae deletion strains, locus YLR258W, strain gsy2, hits give low values 0.996 | S. cerevisiae deletion strains, locus YLR262C, strain YPT6 (second series), hits give low values 1.01 | S. cerevisiae deletion strains, locus YLR262C, strain YPT6, hits give low values 0.963 | S. cerevisiae deletion strains, locus YLR268W, strain sec22, hits give low values 0.966 | S. cerevisiae deletion strains, locus YLR320W, strain mms22, hits give low values 1.01 | S. cerevisiae deletion strains, locus YLR330W, strain CHS5, hits give low values 0.989 | S. cerevisiae deletion strains, locus YLR342W, strain FKS1 (second series), hits give low values 1.01 | S. cerevisiae deletion strains, locus YLR342W, strain FKS1, hits give low values 1.01 | S. cerevisiae deletion strains, locus YLR357W, strain rsc2, hits give low values 0.975 | S. cerevisiae deletion strains, locus YLR370C, strain arc18, hits give low values 1 | S. cerevisiae deletion strains, locus YLR371W, strain rom2, hits give low values 0.98 | S. cerevisiae deletion strains, locus YLR384C, strain iki3, hits give low values 1 | S. cerevisiae deletion strains, locus YLR418C, strain cdc73, hits give low values 1.02 | S. cerevisiae deletion strains, locus YML016C, strain PPZ1, hits give low values 1.01 | S. cerevisiae deletion strains, locus YML032C, strain rad52, hits give low values 0.99 | S. cerevisiae deletion strains, locus YML120C, strain ndi1, hits give low values 1.03 | S. cerevisiae deletion strains, locus YML124C, strain tub3, hits give low values 0.998 | S. cerevisiae deletion strains, locus YMR058W, strain fet3, hits give low values 1.02 | S. cerevisiae deletion strains, locus YMR078C, strain ctf18, hits give low values 0.993 | S. cerevisiae deletion strains, locus YMR125W, strain sto1, hits give low values 0.997 | S. cerevisiae deletion strains, locus YMR129W, hits give low values 0.999 | S. cerevisiae deletion strains, locus YMR205C, strain PFK2, hits give low values 0.996 | S. cerevisiae deletion strains, locus YMR223W, strain ubp8, hits give low values 0.987 | S. cerevisiae deletion strains, locus YMR231W, strain pep5, hits give low values 0.999 | S. cerevisiae deletion strains, locus YMR307W, strain GAS1, hits give low values 1.08 | S. cerevisiae deletion strains, locus YNL067W, strain RPL9B, hits give low values 1.01 | S. cerevisiae deletion strains, locus YNL071W, strain lat1, hits give low values 1.01 | S. cerevisiae deletion strains, locus YNL128W, strain TEP1, hits give low values 1.02 | S. cerevisiae deletion strains, locus YNL175C, strain NOP13, hits give low values 1 | S. cerevisiae deletion strains, locus YNL183C, strain NPR1, hits give low values 0.912 | S. cerevisiae deletion strains, locus YNL197C, strain WHI3, hits give low values 0.968 | S. cerevisiae deletion strains, locus YNL209W, strain ssb2, hits give low values 1.01 | S. cerevisiae deletion strains, locus YNL224C, strain SQS1, hits give low values 1 | S. cerevisiae deletion strains, locus YNL233W, strain BNI4, hits give low values 1.03 | S. cerevisiae deletion strains, locus YNL248C, strain rpa49, hits give low values 0.992 | S. cerevisiae deletion strains, locus YNL250W, strain rad50, hits give low values 1.01 | S. cerevisiae deletion strains, locus YNL271C, strain bni1, hits give low values 0.981 | S. cerevisiae deletion strains, locus YNL298W, strain CLA4, hits give low values 0.988 | S. cerevisiae deletion strains, locus YNL307C, strain MCK1, hits give low values 0.993 | S. cerevisiae deletion strains, locus YNL322C, strain KRE1 (second series), hits give low values 1.01 | S. cerevisiae deletion strains, locus YNR049C, strain mso1, hits give low values 1.01 | S. cerevisiae deletion strains, locus YNR052C, strain pop2, hits give low values 0.966 | S. cerevisiae deletion strains, locus YOL006C, strain TOP1, hits give low values 1.13 | S. cerevisiae deletion strains, locus YOL012C, strain htz1 0.815 | S. cerevisiae deletion strains, locus YOL147C, strain pex11, hits give low values 0.999 | S. cerevisiae deletion strains, locus YOR001W, strain rrp6, hits give low values 1.03 | S. cerevisiae deletion strains, locus YOR061W, strain CKA2, hits give low values 1.01 | S. cerevisiae deletion strains, locus YOR069W, strain VPS5, hits give low values 1 | S. cerevisiae deletion strains, locus YOR070C, strain gyp1, hits give low values 1.01 | S. cerevisiae deletion strains, locus YOR080W, strain dia2, hits give low values 0.996 | S. cerevisiae deletion strains, locus YOR083W, strain WHI5 (second series), hits give low values 0.986 | S. cerevisiae deletion strains, locus YOR083W, strain WHI5, hits give low values 1.01 | S. cerevisiae deletion strains, locus YOR106W, strain vam3, hits give low values 1 | S. cerevisiae deletion strains, locus YOR136W, strain idh2, hits give low values 0.997 | S. cerevisiae deletion strains, locus YOR144C, strain elg1, hits give low values 0.999 | S. cerevisiae deletion strains, locus YOR184W, strain ser1, hits give low values 0.988 | S. cerevisiae deletion strains, locus YOR231W, strain MKK1, hits give low values 0.977 | S. cerevisiae deletion strains, locus YOR265W, strain rbl2, hits give low values 1 | S. cerevisiae deletion strains, locus YOR270C, strain vph1, hits give low values 1.02 | S. cerevisiae deletion strains, locus YOR290C, strain snf2, hits give low values 0.974 | S. cerevisiae deletion strains, locus YOR316C, strain cot1, hits give low values 0.977 | S. cerevisiae deletion strains, locus YPL051W, strain arl3, hits give low values 1.01 | S. cerevisiae deletion strains, locus YPL055C, strain LGE1, hits give low values 1.06 | S. cerevisiae deletion strains, locus YPL078C, strain atp4, hits give low values 1.01 | S. cerevisiae deletion strains, locus YPL106C, strain sse1, hits give low values 1.01 | S. cerevisiae deletion strains, locus YPL240C, strain hsp82, hits give low values 1.01 | S. cerevisiae deletion strains, locus YPL256C, strain CLN2, hits give low values 0.962 | S. cerevisiae deletion strains, locus YPR119W, strain clb2, hits give low values 0.976 | S. cerevisiae deletion strains, locus YPR141C, strain kar3, hits give low values 0.982 | S. cerevisiae deletion strains, locus YPR163C, strain tif3, hits give low values 0.973 | S. cerevisiae deletion strains, locus YPR167C, strain met16, hits give low values 0.984 | S. cerevisiae deletion strains, strain wtn01, hits give low values 0.993 | S. cerevisiae strains, strain wild type, hits give low values 1.02
